# Screens: PubChem, National Center for Advancing Translational Sciences (NCATS)
# An excerpt weighted towards active compounds, which were near 5.7% of everything screened.
# L3MBTL1 block = L3MBTL1 (human) inhibition; Potency, µM (highest dose often 57.1 µM), without a hit: at the highest dose activity, negative = inhibition, actives largely listed as inhibitors; AlphaScreen L3MBTL1–H3K9me1 peptide binding; Q9Y468; AID 485360; 230,000 compounds, 0.66% hits; note: potency is the fitted concentration of half-maximal effect; % is set by controls: 0 for no effect and ±100 for the full control effect; nearly all actives have a fitted effect of over 60% in size
#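 First, the protein-peptide complex forms for 30 min at room temperature (L3MBTL1 50 nM, biotinylated H3K9me1 peptide 75 nM). Next, compounds are pin-transferred and incubated 30 min. Finally, AlphaScreen beads are added and read after 30 min.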
# HP1b binding inh = blocks HP1-beta chromodomain binding to methylated histone tails | AlphaScreen HP1-beta / biotin-H3K9me3 peptide binding | Potency, µM (series often up to 114 µM), for inactives: at the top dose activity change, negative = inhibition, actives largely listed as inhibitors | 390,000 compounds, 0.56% hits | AID 540317; note: potency is the fitted concentration of half-maximal effect; nearly all actives have a fitted effect of over 70% in size
# Target sequence (P83916 whole entry, looked up): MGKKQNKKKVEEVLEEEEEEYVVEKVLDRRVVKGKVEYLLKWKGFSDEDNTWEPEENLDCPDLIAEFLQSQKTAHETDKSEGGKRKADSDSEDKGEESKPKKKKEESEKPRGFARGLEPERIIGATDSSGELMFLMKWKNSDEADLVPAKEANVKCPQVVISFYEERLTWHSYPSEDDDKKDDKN
#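 HP1-beta protein (50 nM final) preincubated 30 min at room temperature with biotinylated H3(1-18)K9me3 peptide (50 nM) in PBS pH 7.4, 0.01% Tween-20, then compound added for 30 min. AlphaScreen streptavidin donor/nickel chelate acceptor beads (10 ug/mL final), 30 min dark, luminescence read.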
# PI5P4K alpha inh = PI5P4K alpha (human) kinase inhibition | AID 652105 | max response, % | P48426 | PI5P4Kalpha enzyme, ADP-Glo luminescence, 60 min; hits give low values | 330,000 compounds, 1.2% hits; active = max response of -50% or lower; inconclusive = between -30% and -50%; inactive = -30% or higher; note: value at the top dose of about 77 µM; % is set by controls: 0 for no effect and ±100 for the full control effect
#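 ADP-Glo luminescence end-point read after a 60 min room-temperature kinase reaction of PI5P4Kalpha plus substrate, initiated with ATP at 5 microM final. Buffer: 0.038 M HEPES pH 7.4, EGTA, 0.1% CHAPS, 5% DMSO.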
# BAZ2B block = BAZ2B (human) inhibition; Q9UIF8; AlphaScreen BAZ2B-H3K14Ac peptide displacement; 360,000 compounds, 4.4% hits; AID 504333; Potency, µM (series often up to 114 µM), for the others: top-dose activity change, negative = inhibition, most hits filed as inhibitors; note: potency is the fitted concentration of half-maximal effect; % is set by controls: 0 for no effect and ±100 for the full control effect; nearly all actives have a fitted effect of over 60% in size
#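 In this displacement format the biotinylated H3(5-23) peptide acetylated at Lys14 serves as ligand at 50 nM, with BAZ2B at 50 nM in PBS pH 7.4 containing 0.01% Tween-20. Donor and acceptor beads are 10 ug/mL final.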
# JMJD2A Tudor = JMJD2A Tudor domain (human) inhibition; O75164; AlphaScreen JMJD2A-Tudor / H3K4me3 peptide binding; Potency, µM (titrated, usually from 114 µM), inactives show top-dose activity change, negative = inhibition, actives largely listed as inhibitors; 390,000 compounds, 4.4% hits; AID 504339; note: potency is the fitted concentration of half-maximal effect; % is set by controls: 0 for no effect and ±100 for the full control effect; nearly all actives have a fitted effect of over 50% in size
# JMJD2E inh = blocks human JMJD2E demethylase activity; B2RXH2; JMJD2E catalytic domain, FDH-coupled NADH fluorescence (FDH is formaldehyde dehydrogenase); Potency, µM (top dose mostly 57.1 µM), for inactives: at the highest dose activity change, negative = inhibition, usual class: inhibitors; 230,000 compounds, 1.6% hits; AID 2147; active = well fitted inhibition curve with a large enough effect, not every such curve was filed as active; inconclusive = small, poorly fitted or top-dose-only effect, or another doubt; inactive = no such curve, though single readings can be large or run the other way;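 note: potency is the fitted concentration of half-maximal effect; 0% = wells with enzyme and -100% = buffer wells without enzyme; nearly all actives have a fitted effect of over 50% in size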
# Target sequence (B2RXH2 1-337 limits assumed): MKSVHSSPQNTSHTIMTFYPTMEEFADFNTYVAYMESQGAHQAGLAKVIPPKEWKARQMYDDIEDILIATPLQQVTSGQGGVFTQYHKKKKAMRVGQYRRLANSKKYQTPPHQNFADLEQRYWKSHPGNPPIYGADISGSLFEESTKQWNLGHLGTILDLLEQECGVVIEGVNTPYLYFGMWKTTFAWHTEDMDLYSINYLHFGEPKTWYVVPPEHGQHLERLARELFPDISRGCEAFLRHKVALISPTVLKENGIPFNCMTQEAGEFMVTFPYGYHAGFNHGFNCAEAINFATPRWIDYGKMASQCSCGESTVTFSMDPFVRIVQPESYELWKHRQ
# Active calls of the source: *; u = inconclusive; x = no result shown; [ ] = another dose, or the depositor's remark. Unless noted, calls come from the whole dose curve; as a rule, active = well fitted inhibition curve with a large enough effect; inconclusive = small, poorly fitted or top-dose-only effect; inactive = no such curve, though single readings can be large or run the other way.
SMILES,L3MBTL1 block,HP1b binding inh,PI5P4K alpha inh,BAZ2B block,JMJD2A Tudor,JMJD2E inh
CCOc1ccc(C2C(C#N)=C(N)SC(N)=C2C#N)c(OCC)c1,-8%,-21%,-63*,-38%,u,u
COc1ccc(S(=O)(=O)N2CCCCC2)cc1NC(=O)CCCNC(=O)c1ccc(Cl)cc1,0%,14%,1,1%,-25%,x
Cc1ccc(S(=O)(=O)c2nc(-c3ccccc3Cl)oc2N2CCCCCC2)cc1,x,u,x,u,-33%,x
Fc1cccc(Cl)c1CNn1cn[nH]c1=S,1%,55%,0,-34%,50µM*,-9%
CCOc1ccccc1NC(=O)Cc1ccccc1OC,-16%[11.4 µM],9%,1,7%,-21%,1%
S=C(NCCCN1CCOCC1)NN=C1c2ccccc2-c2ccccc21,x,x,1,x,x,x
Cc1ccc(OCc2ccc(-c3nc(C#N)c(N4CCN(c5cccc(Cl)c5)CC4)o3)o2)cc1,x,6%,x,-17%,-18%,x
Cc1ccc(C2=NOC(=O)/C2=C\c2ccc(C)o2)cc1,u,28µM*,-19,11µM*,35µM*,-19%
COc1ccc(C)cc1NC(=O)Cc1ccc(NC(=O)N2CCCCc3ccccc32)cc1,x,-6%,x,-27%,-24%,x
Cc1ccc(S(=O)(=O)N2CCN(C(=O)COC(=O)CNC(=O)c3ccc(Cl)cc3Cl)CC2)c(C)c1,x,-2%,-4,x,25µM*,x
CCn1c(=O)n(-c2ccc(F)cc2)c(=O)c2sc3ccccc3c21,x,58%,x,4%,-13%,x
CCCCc1oc2ccccc2c1C(=O)c1cc(I)c(N(CC)CCOCC)c(I)c1,x,-6%,x,x,56µM*,x
COc1cccc2cc(-c3cn4c(n3)sc3cc(F)ccc34)c(=O)oc12,x,37%,x,-9%,-20%,x
O=C(COC(=O)Cc1ccccc1F)Nc1ccc(Cl)cn1,x,-11%,u,12%,20µM*,-3%
CCCC(=O)C1=C(c2ccccc2)C(C#N)(C#N)C(C#N)=C1N,-11%,-19%,0,50µM*,u,u
CN1CCN(C(=O)C2CCCN(S(=O)(=O)c3ccccc3)C2)CC1 (centres undefined),x,-16%,5,u,20µM*,x
Cc1c(Cl)cccc1NC(=O)CSc1nc(=O)n(Cc2ccccn2)c2c1CCC2,x,20%,x,3%,6%,x
CC(=O)C1=C(O)C(=O)N(Cc2cccnc2)C1c1ccccc1Cl (centres undefined),3%,25%,9,-8%,-33%,-26%
O=C(N/N=C/c1c(O)ccc2ccccc12)c1[nH]ncc1Br,-17%,19%,-17,-2%,-17%,32µM*
Cc1cc(C)c(NC(=O)C(C)n2nc(C)c3sc4ccccc4c3c2=O)c(C)c1 (centres undefined),x,37%,x,-3%,-15%,x
COc1ccccc1NC(=O)c1sc2nc(C)c(C(=O)Nc3ccc(C)cc3C)c(-c3cccs3)c2c1N,x,32%,x,2%,5%,x
COc1ccc(C(=O)Nc2cccnc2Cl)cc1OC,2%,33%,10,u,-9%,x
Cc1oc(/N=C/c2ccccc2)c(C#N)c1C,-2%,-2%,3,-31%,-7%,x
CCCCOC(=O)c1cccc(NC(=O)c2cc3ccccc3o2)c1,x,59%,x,39%,16%,x
CCCCCOc1ccc(CSc2n[nH]c(C)n2)cc1,-4%,-11%,1,5%,u,1%
CCN1C(=O)C(=Cc2cccc(OC)c2Oc2ccc([N+](=O)[O-])cc2[N+](=O)[O-])SC1=S,x,u,1,25µM*,u,x
CCc1ccc(NC(=O)CSc2nc(=O)n(Cc3cccnc3)c3c2CCC3)cc1,x,33%,x,-4%,-7%,x
CCCOc1ccc(C2C(C(=O)c3cc4ccccc4o3)=C(O)C(=O)N2c2cc(C)on2)cc1 (centres undefined),x,9%,-17,-30%,u,x
CC1CCC/C(=C\Nc2ccccc2C(=O)O)C1=O (centres undefined),1%,38%,x,u,-26%,u
Cc1ccnc(NS(=O)(=O)c2ccc(NC(=O)c3ccc4c(c3)OCCO4)cc2)n1,8%,11%,1,-10%,-16%,0%
